Source: PubChem BioAssay (EPA / NIEHS)
Activity calls are given as the source filed them. How the source made its calls: active means hit-call score of the fitted dose curve at least 0.9, where 1 is the maximum; inactive means score below 0.9.

Assays:
[1] = ATG_CRE_CIS: Attagene CIS-FACTORIAL HepG2 Assay for human cAMP Responsive Element (CRE) binding protein 3 (AID 2282926); settings: HepG2 CRE cis-reporter, Attagene multiplexed mRNA; actives raise or lower the signal
Procedure, shortened: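 Readout: fluorescently labelled reporter transcripts resolved by capillary electrophoresis after RT-PCR, taken 24 h post-dosing in transfected HepG2. Endogenous transcription factor activity drives each cis-element reporter; gain or loss of signal fitted relative to DMSO control.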

[2] = biological target: CCAAT/enhancer-binding protein beta (Homo sapiens) (UniProt P17676); test: ATG_C_EBP_CIS: Attagene CIS-FACTORIAL HepG2 Assay for human CCAAT/Enhancer Binding Protein (C/EBP) beta (AID 2282927); settings: HepG2 Attagene cis-factorial transcription factor reporter; actives raise or lower the signal
CCAAT/enhancer-binding protein beta (Homo sapiens), sequence (P17676 whole entry, looked up): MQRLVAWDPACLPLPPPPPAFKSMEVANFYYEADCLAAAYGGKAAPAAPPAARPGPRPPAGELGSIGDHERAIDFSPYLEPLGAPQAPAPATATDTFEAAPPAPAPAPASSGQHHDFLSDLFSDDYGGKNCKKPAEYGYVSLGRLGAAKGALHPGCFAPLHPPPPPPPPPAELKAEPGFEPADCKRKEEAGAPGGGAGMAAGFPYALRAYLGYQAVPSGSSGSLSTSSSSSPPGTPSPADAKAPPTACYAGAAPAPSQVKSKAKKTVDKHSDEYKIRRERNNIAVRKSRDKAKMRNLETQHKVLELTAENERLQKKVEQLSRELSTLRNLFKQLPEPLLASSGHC
Procedure, shortened: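 HepG2, transient MRTU transfection, 24 h treatment. RT-PCR plus CE fluorescence; DMSO negative control, bidirectional fit.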

[3] = ATG_CMV_CIS: Attagene CIS-FACTORIAL HepG2 Assay for human CMV (Internal Marker) (AID 2282928); settings: HepG2 CMV promoter reporter, transcription factor profiling; actives raise or lower the signal;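 further: endpoint acts as a background internal control marker rather than a target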
Procedure, shortened: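 Reporter transcripts from transfected HepG2 cells are isolated after 24 h of chemical dosing, reverse-transcribed and amplified. Fragments labeled with 6-FAM are cut with HpaI and quantified by capillary electrophoresis; DMSO defines baseline.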

[4] = ATG_DR4_LXR_CIS: Attagene CIS-FACTORIAL HepG2 Assay for human Liver X Receptor (LXR), DR4 submotif (AID 2282929); settings: HepG2 Attagene DR4 cis-reporter, mRNA transcription; actives raise or lower the signal
Procedure, shortened: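 Transiently transfected HepG2 liver cells; cis-regulated reporters; 24 h dosing. RT-PCR plus CE read-out of reporter mRNA. DMSO baseline, bidirectional curve fitting.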

[5] = biological target: Aryl hydrocarbon receptor (Homo sapiens) (UniProt P35869); test: ATG_Ahr_CIS: Attagene CIS-FACTORIAL HepG2 Assay for human Aryl Hydrocarbon Receptor (Ahr) (AID 2282930); settings: HepG2 AhR cis-factorial reporter transcription; actives raise or lower the signal
Aryl hydrocarbon receptor (Homo sapiens), sequence (P35869 whole entry, looked up): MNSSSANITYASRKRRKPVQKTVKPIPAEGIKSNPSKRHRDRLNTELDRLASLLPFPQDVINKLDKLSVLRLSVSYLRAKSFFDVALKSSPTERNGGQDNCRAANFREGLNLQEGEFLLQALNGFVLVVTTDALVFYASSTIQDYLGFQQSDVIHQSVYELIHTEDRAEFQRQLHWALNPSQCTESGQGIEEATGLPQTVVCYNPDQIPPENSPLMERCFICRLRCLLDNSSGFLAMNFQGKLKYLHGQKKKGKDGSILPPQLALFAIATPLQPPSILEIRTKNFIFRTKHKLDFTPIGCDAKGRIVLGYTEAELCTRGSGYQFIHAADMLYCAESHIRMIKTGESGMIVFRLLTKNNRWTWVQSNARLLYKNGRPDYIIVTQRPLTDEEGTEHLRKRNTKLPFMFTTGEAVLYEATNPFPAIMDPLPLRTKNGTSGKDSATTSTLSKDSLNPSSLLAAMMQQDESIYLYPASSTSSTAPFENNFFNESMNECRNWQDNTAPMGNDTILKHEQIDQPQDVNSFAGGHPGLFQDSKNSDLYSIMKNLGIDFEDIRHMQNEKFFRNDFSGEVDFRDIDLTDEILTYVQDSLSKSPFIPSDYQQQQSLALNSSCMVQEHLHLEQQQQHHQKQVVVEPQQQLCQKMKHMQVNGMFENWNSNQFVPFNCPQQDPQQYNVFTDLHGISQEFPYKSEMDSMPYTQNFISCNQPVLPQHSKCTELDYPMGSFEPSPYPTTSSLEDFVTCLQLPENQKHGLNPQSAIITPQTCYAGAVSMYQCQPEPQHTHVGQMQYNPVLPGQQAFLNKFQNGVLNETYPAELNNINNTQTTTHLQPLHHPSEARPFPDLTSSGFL
Procedure, shortened: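 Endogenous factor activity is tracked through cis-promoter reporter units transfected into HepG2 cells. Transcript levels at 24 h are read by fluorescent RT-PCR and capillary electrophoresis, with activity in either direction scored relative to DMSO.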

[6] = ATG_AP_1_CIS: Attagene CIS-FACTORIAL HepG2 Assay for human Activator Protein 1 (AP-1) (AID 2282931); settings: HepG2 Attagene cis-factorial AP-1 reporter mRNA; actives raise or lower the signal
Procedure, shortened: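 We transfected HepG2 cells transiently with a set of cis-regulated reporter transcription units, dosed them for 24 h, and quantified reporter mRNA via RT-PCR and capillary electrophoresis, scoring gain or loss of signal relative to DMSO.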

[7] = ATG_AP_2_CIS: Attagene CIS-FACTORIAL HepG2 Assay for human Activator Protein 2 (AP-2) (AID 2282932); settings: HepG2 AP-2 cis-reporter, Attagene transcription factor profiling; actives raise or lower the signal
Procedure, shortened: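 Liver-derived HepG2 line, cis-reporter system measuring endogenous factors; 24 h dosing; reporter mRNA detected by fluorescent RT-PCR and capillary electrophoresis.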

[8] = ATG_BRE_CIS: Attagene CIS-FACTORIAL HepG2 Assay for human Bone Morphogenetic Protein (BMP) Response Element (BRE) (AID 2282933); settings: HepG2 BMP response element reporter, Attagene transcription factor profiling; actives raise or lower the signal
Procedure, shortened: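 Read-out: reporter mRNA induction quantified by RT-PCR and capillary electrophoresis after 24 h chemical exposure of transfected HepG2 cells. Endogenous factor activity on the BMP response element; gain or loss fitted against DMSO baseline.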

[9] = biological target: Transcription factor E2F1 (Homo sapiens) (UniProt Q01094); test: ATG_E2F_CIS: Attagene CIS-FACTORIAL HepG2 Assay for human E2F Transcription Factor 1 (AID 2282935); settings: HepG2 Attagene cis-reporter, E2F reporter RNA transcripts; actives raise or lower the signal
Transcription factor E2F1 (Homo sapiens), sequence (Q01094 whole entry, looked up): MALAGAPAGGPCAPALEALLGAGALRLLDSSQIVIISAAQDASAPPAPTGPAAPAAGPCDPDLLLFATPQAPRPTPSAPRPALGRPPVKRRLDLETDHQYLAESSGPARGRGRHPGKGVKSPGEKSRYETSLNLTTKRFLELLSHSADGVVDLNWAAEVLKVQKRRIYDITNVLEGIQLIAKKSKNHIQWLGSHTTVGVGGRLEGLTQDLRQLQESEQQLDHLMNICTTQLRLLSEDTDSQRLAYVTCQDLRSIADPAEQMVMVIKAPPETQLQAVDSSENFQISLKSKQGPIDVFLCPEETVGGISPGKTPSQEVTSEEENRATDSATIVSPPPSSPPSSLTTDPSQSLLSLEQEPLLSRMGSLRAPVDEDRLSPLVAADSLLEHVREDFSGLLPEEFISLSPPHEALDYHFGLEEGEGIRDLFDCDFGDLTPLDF
Procedure, shortened: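 Liver-derived HepG2 cells expressing transfected promoter-driven reporter units received test chemical for 24 hours. Signal gains or losses were fitted bidirectionally against DMSO.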

[10] = ATG_E_Box_CIS: Attagene CIS-FACTORIAL HepG2 Assay for human Enhancer Box (E-box) (AID 2282936); settings: HepG2 E-box cis-reporter transcription, actives raise or lower the signal
Procedure, shortened: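 In this cell-based setup, HepG2 cells bearing transfected promoter-driven reporter units were exposed to chemicals for 24 h; reporter transcripts were amplified, 6-FAM-labelled, cut with HpaI and sized by capillary electrophoresis.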

[11] = ATG_M_61_CIS: Attagene CIS-FACTORIAL HepG2 Assay for M61 Transcription Factor (Internal Marker) (AID 2282937); settings: HepG2 Attagene CIS-FACTORIAL M61 internal marker reporter; actives raise or lower the signal
Procedure, shortened: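 Multiplexed reporter mRNA assay, HepG2 human hepatoma cells, 24 h treatment. Signal: FAM-labelled, HpaI-digested RT-PCR fragments by CE. Fit: bidirectional, baseline DMSO.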

[12] = ATG_EGR_CIS: Attagene CIS-FACTORIAL HepG2 Assay for human Early Growth Response 1 (EGR1) (AID 2282938); settings: HepG2 Attagene CIS-FACTORIAL EGR reporter mRNA; actives raise or lower the signal
Procedure, shortened: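 Multiplexed cis-reporter system in human hepatoma HepG2 cells, transiently transfected. Cells are dosed for 24 h; reporter transcripts are amplified, fluorescently tagged and sized by capillary electrophoresis, with DMSO as negative control.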

[13] = ATG_M_19_CIS: Attagene CIS-FACTORIAL HepG2 Assay for M19 Transcription Factor (Internal Marker) (AID 2282939); settings: HepG2 Attagene CIS-FACTORIAL M19 internal marker reporter; actives raise or lower the signal
Procedure, shortened: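 Readout: fluorescent reporter-transcript fragments by capillary electrophoresis after RT-PCR. Human HepG2 liver cells carried transfected MRTU constructs reporting endogenous transcription-factor activity; exposure 24 h. Gain or loss of signal fitted relative to DMSO.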

[14] = biological target: Hepatocyte nuclear factor 3-beta (Homo sapiens) (UniProt Q9Y261); test: ATG_FoxA2_CIS: Attagene CIS-FACTORIAL HepG2 Assay for human Forkhead box A2 (FOXA2) (AID 2282942); settings: HepG2 cis-reporter transcription factor activity, 24 h; actives raise or lower the signal
Hepatocyte nuclear factor 3-beta (Homo sapiens), sequence (Q9Y261 whole entry, looked up): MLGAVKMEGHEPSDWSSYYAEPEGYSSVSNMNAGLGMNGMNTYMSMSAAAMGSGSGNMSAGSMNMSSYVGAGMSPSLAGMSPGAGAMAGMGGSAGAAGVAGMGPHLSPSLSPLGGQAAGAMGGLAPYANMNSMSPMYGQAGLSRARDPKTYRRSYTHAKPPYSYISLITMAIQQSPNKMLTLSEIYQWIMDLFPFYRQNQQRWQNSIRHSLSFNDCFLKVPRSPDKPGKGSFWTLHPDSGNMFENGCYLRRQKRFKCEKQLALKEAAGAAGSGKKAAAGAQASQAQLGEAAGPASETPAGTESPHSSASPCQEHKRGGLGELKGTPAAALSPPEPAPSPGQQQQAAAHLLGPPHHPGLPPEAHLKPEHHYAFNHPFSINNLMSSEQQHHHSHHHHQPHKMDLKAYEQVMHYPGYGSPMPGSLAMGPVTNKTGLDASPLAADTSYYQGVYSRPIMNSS
Procedure, shortened: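 Multiplexed cis-element reporter assay in transiently transfected HepG2. Twenty-four hours post-dosing, RNA was reverse-transcribed, amplified, FAM-labelled, HpaI-digested and separated by CE. Activity gain or loss relative to DMSO.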

[15] = ATG_FoxO_CIS: Attagene CIS-FACTORIAL HepG2 Assay for human Forkhead box O (FoxO) (AID 2282943); settings: HepG2 Attagene cis-reporter, FoxO element, mRNA; actives raise or lower the signal
Procedure, shortened: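 Transfected HepG2 reporter cells exposed to test chemical for 24 h; reporter RNA measured by reverse transcription, PCR and fluorescent capillary electrophoresis; curves fitted for increases and decreases against DMSO.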

[16] = ATG_GATA_CIS: Attagene CIS-FACTORIAL HepG2 Assay for human GATA Binding Protein (AID 2282944); settings: HepG2 GATA cis-element reporter, Attagene multiplex mRNA; actives raise or lower the signal
Procedure, shortened: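 Read-out: fluorescent reporter mRNA fragments resolved by capillary electrophoresis after RT-PCR. Human liver HepG2 cells carried transiently transfected cis-regulated reporter constructs; chemicals incubated 24 h; gain or loss of signal fitted relative to DMSO.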

[17] = ATG_GLI_CIS: Attagene CIS-FACTORIAL HepG2 Assay for human Zinc Finger Protein GLI1 (AID 2282945); settings: HepG2, Attagene cis-factorial reporter mRNA, GLI element; actives raise or lower the signal
Procedure, shortened: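 Transiently transfected HepG2 cells report endogenous transcription factor activity via cis-element-driven reporter units. After 24 h compound exposure, reporter mRNA was measured by RT-PCR with capillary electrophoresis; bidirectional fitting against DMSO baseline.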

[18] = ATG_ERE_CIS: Attagene CIS-FACTORIAL HepG2 Assay for Estrogen Response Element (ERE) (AID 2282940); settings: HepG2 ERE cis-reporter, Attagene RNA transcript; actives raise or lower the signal
Procedure, shortened: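 Readout: reporter mRNA induction by RT-PCR, FAM-labelled primer extension, HpaI digestion and capillary electrophoresis, 24 h after dosing transfected HepG2 cells. Endogenous transcription factors act on cis-element-regulated reporters. Gain or loss fitted against DMSO.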

[19] = ATG_Ets_CIS: Attagene CIS-FACTORIAL HepG2 Assay for human Erythroblast Transformation Specific (ETS) (AID 2282941); settings: HepG2 ETS cis-reporter transcription, actives raise or lower the signal
Procedure, shortened: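 Bidirectional fit versus DMSO of reporter mRNA signal, detected by RT-PCR and capillary electrophoresis in HepG2 cells transiently transfected with cis-element reporters and dosed 24 h.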

Measured: outcome

CC(C)[C@@H]1CC[C@@H](C)CC1=O
not listed: [18] | [19]
inactive: all other assays above

CCCCO
not listed: [16] | [18] | [19]
inactive: all other assays above

CC(C)(C)C(=O)c1ccccc1
not listed: [10]
inactive: all other assays above

C=CC(C)(CCC=C(C)C)OC=O (centres undefined)
not listed: [10]
inactive: all other assays above

C=CC(C)(C)O
not listed: [10]
inactive: all other assays above

CCCCCCCCC=O
not listed: [5] | [18]
inactive: all other assays above

Cc1ccc(C=O)cc1
not listed: [10]
inactive: all other assays above

O=C(O)Cc1cccc2ccccc12
not listed: [18] | [19]
inactive: all other assays above
